Results filed as inconclusive are left out. Activity calls are given as the source filed them. Unless noted, calls follow the shape of the dose curve; as a rule, active = well fitted curve in the direction sought with a large enough effect in the repeat runs; inconclusive = weak or mixed curves; inactive = no such curve, though single readings can be large; an effect the other way counts as inactive or inconclusive.
% is scaled to controls: 0 for no effect and ±100 for the full control effect; potency is read from the fitted curve at half-maximal effect.

One assay is described as follows: qHTS assay to identify small molecule antagonists of the progesterone receptor (PR) signaling pathway - cell viability counter screen (AID 1346798). Also: nearly all actives have a fitted effect of over 50% in size. Particulars: PR-UAS-bla HEK293T viability, CellTiter-Glo luminescence, 16 h; series mostly up to 92.4 µM; activity change, negative = cytotoxicity: at the top concentration. Put shortly:
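Following a 4 hr attachment, PR-UAS-bla HEK293T cells in charcoal-stripped FBS medium were exposed to compounds with R5020 for 16 hr; CellTiter-Glo was added and luminescence read after 30 min at room temperature.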
Background: Quantitative high-throughput screening tests each substance at several concentrations.
As to `NC(=O)C1(N2CCCCC2)CCN(CCCN2c3ccccc3CCc3ccc(Cl)cc32)CC1`, the Potency is 23.7 µM (active).

In the case of `Cc1cccc2c1cc1ccc3cccc4ccc2c1c34`, the “activity change, negative = cytotoxicity” value is -0.0068% (inactive).

For `CCCCCOC(=O)CCCC`, the “activity change, negative = cytotoxicity” value was 2.85% (inactive).

On to `O=[N+]([O-])c1ccccc1Nc1ccccc1`, for which the “activity change, negative = cytotoxicity” value is 1.64% (inactive).

`CCCCC(CC)COC(=O)c1ccccc1C(=O)O` (stereo not given): the “activity change, negative = cytotoxicity” value is 10.8% (inactive).

As to `CCCC(=O)OC[C@@H](OC(=O)CCC)[C@@H](OC(=O)CCC)[C@H](Cn1c2nc(=O)[nH]c(=O)c-2nc2cc(C)c(C)cc21)OC(=O)CCC`, the “activity change, negative = cytotoxicity” value is 22.9% [at 42.5 µM] (inactive).

Consider `O=C(Nc1cccc(C(F)(F)F)c1)c1cc(Br)cc(Br)c1O`, for which the Potency is 21.7 µM (active).

For `CCc1cc(Cc2cc(CC)c(N)c(CC)c2)cc(CC)c1N`, the Potency was 68.6 µM (active).

For `O=C1C=CC(=O)N1`, the Potency is 55.9 µM (active).

Consider `CCOC(=O)O[C@H](C)OC(=O)c1ccc2c(c1)cc(C(=O)NC1CCN(C(C)C)CC1)n2Cc1cc(-c2ccc(Cl)s2)on1`, for which the Potency was 22.7 µM (active).

As to `CCN(CC)CCCC(C)Nc1c2ccc(Cl)cc2nc2ccc(OC)cc12` (stereo not given), the Potency is 13.3 µM (active).

Take `CN1CCC(Nc2ncc3ncnc(Nc4ccc(F)c(Cl)c4)c3n2)CC1`: the Potency is 16.8 µM (active).

With `CC[C@@]1(O)C(=O)OCc2c1cc1n(c2=O)Cc2c-1nc1ccccc1c2/C=N/OC(C)(C)C`, the “activity change, negative = cytotoxicity” value is -19.1% [at 42.5 µM] (inactive).

As for `CCN(C(=O)c1cc(C)cc(OC[C@H](C)Nc2ccncc2)c1)C(C)C`, the “activity change, negative = cytotoxicity” value was -7.13% [at 42.5 µM] (inactive).

For `COc1ccc(CN2CCN(C(c3ccc(F)cc3)c3ccc(F)cc3)CC2)c(OC)c1OC`, the Potency was 16.8 µM (active).

On to `O=C(Nc1cccc(Cl)c1)OCC#CCCl`, for which the Potency was 54.5 µM (active).

For `Nc1nc2ccccc2n1Cc1ccc(F)cc1`, the “activity change, negative = cytotoxicity” value was 0.792% [at 42.5 µM] (inactive).

On to `O=C(Nc1cccc([N+](=O)[O-])c1)c1cc2ccccc2cc1O`, for which the Potency is 24.3 µM (active).

Turning to `Clc1ccc2n[nH]nc2c1`, the “activity change, negative = cytotoxicity” value was -2.69% (inactive).

For `Oc1ccc(C2(c3ccc(O)cc3)CC3CC2C2CCCC32)cc1` (stereo not given), the Potency is 41.6 µM (active).

With `CNCc1cc(F)ccc1Oc1ccc(Cl)c(Cl)c1`, the “activity change, negative = cytotoxicity” value is -1.21% (inactive).

Regarding `Oc1cc2ccccc2c2ccccc12`, the Potency is 6.86 µM (active).

As for `N=C1N=C(N)c2cc3ccccc3cc21`, the Potency is 27.3 µM (active).

On to `CCCC1O[C@@H]2C[C@H]3[C@@H]4CCC5=CC(=O)C=C[C@]5(C)[C@H]4[C@@H](O)C[C@]3(C)[C@]2(C(=O)CO)O1` (stereo not given in full), for which the Potency entry was “inactive”.

Regarding `O=c1[nH]sc2ccccc12`, the Potency was 27.3 µM (active).

Another assay can be described thus: qHTS assay to identify small molecule agonists of the progesterone receptor (PR) signaling pathway - cell viability counter screen (AID 1346799; calls by dose curve; also: nearly all actives have a fitted effect of over 45% in size). The note with it: PR-UAS-bla HEK293T viability, CellTiter-Glo luminescence, 16 h; series mostly up to 92.4 µM; activity change, negative = cytotoxicity: at the top concentration. Put shortly:
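Here, 3,000 PR-UAS-bla HEK293T cells per well were treated with compounds for 16 hr after a 6 hr preincubation at 37C and 5% CO2; cell viability is the CellTiter-Glo luminescence signal.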
Regarding `CCCCCCCC/C=C/CCCCCCCC1=NCCN1CCO`, the Potency is 61.1 µM (active).

As for `NC(=O)C1(N2CCCCC2)CCN(CCCN2c3ccccc3CCc3ccc(Cl)cc32)CC1`, the Potency was 16.8 µM (active).

`CCCCCOC(=O)CCCC`: the “activity change, negative = cytotoxicity” value was -11.9% (inactive).

Take `O=[N+]([O-])c1ccccc1Nc1ccccc1`: the “activity change, negative = cytotoxicity” value was 5.89% (inactive).

Consider `Nc1ccc(N)c2ccccc12`, for which the “activity change, negative = cytotoxicity” value is 17.7% (inactive).

On to `CCc1cc(Cc2cc(CC)c(N)c(CC)c2)cc(CC)c1N`, for which the Potency is 54.5 µM (active).

As for `O=C1C=CC(=O)N1`, the Potency was 62.8 µM (active).

Consider `CCOC(=O)O[C@H](C)OC(=O)c1ccc2c(c1)cc(C(=O)NC1CCN(C(C)C)CC1)n2Cc1cc(-c2ccc(Cl)s2)on1`, for which the Potency is 22.7 µM (active).

As to `Cc1cc(O)c(C(C)(C)C)cc1C(C)(C)C`, the Potency was 48.6 µM (active).

Take `CN1CCC(Nc2ncc3ncnc(Nc4ccc(F)c(Cl)c4)c3n2)CC1`: the Potency was 9.44 µM (active).

In the case of `CC[C@@]1(O)C(=O)OCc2c1cc1n(c2=O)Cc2c-1nc1ccccc1c2/C=N/OC(C)(C)C`, the “activity change, negative = cytotoxicity” value is -18.4% [at 42.5 µM] (inactive).

On to `CCN(C(=O)c1cc(C)cc(OC[C@H](C)Nc2ccncc2)c1)C(C)C`, for which the “activity change, negative = cytotoxicity” value is -5.62% [at 42.5 µM] (inactive).

`COc1ccc(CN2CCN(C(c3ccc(F)cc3)c3ccc(F)cc3)CC2)c(OC)c1OC`: the Potency is 13.3 µM (active).

Turning to `Nc1nc2ccccc2n1Cc1ccc(F)cc1`, the “activity change, negative = cytotoxicity” value was 0% [at 42.5 µM] (inactive).

Consider `O=C(Nc1cccc([N+](=O)[O-])c1)c1cc2ccccc2cc1O`, for which the “activity change, negative = cytotoxicity” value is -29.6% (inactive).

Regarding `Oc1ccc(C2(c3ccc(O)cc3)CC3CC2C2CCCC32)cc1` (stereo not given), the Potency is 58.7 µM (active).

`Nc1ccc2c3c(cccc13)-c1ccccc1-2`: the “activity change, negative = cytotoxicity” value is -24.3% (inactive).

On to `CNCc1cc(F)ccc1Oc1ccc(Cl)c(Cl)c1`, for which the “activity change, negative = cytotoxicity” value is -1.69% (inactive).

For `Oc1cc2ccccc2c2ccccc12`, the Potency was 12.2 µM (active).

Regarding `N=C1N=C(N)c2cc3ccccc3cc21`, the Potency was 27.3 µM (active).

Take `CCCC1O[C@@H]2C[C@H]3[C@@H]4CCC5=CC(=O)C=C[C@]5(C)[C@H]4[C@@H](O)C[C@]3(C)[C@]2(C(=O)CO)O1` (stereo not given in full): the “activity change, negative = cytotoxicity” value was 40.1% (inactive).

Take `CCOc1ccc2nc3cc(N)ccc3c(N)c2c1`: the “activity change, negative = cytotoxicity” value was -15.5% [at 42.5 µM] (inactive).

Turning to `O=c1[nH]sc2ccccc12`, the Potency was 30.6 µM (active).

The next assay can be described thus: qHTS assay to identify small molecule antagonists of the TGF-beta/Smad signaling pathway - cell viability counter screen (AID 1346824). Also: nearly all actives have a fitted effect of over 50% in size. Particulars: SBE-bla HEK293T viability, CellTiter-Glo luminescence; series mostly up to 76.8 µM; viability change, negative = cytotoxic: at the top concentration. The essentials:
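SBE-bla HEK 293T cells, incubated overnight, then compound plus 0.25 ng/mL TGF-beta1 (stock added) for 5 hr at 37 C. Viability was read in the same wells by CellTiter-Glo luminescence after 30 min at room temperature.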
In the case of `Cc1cc(=O)oc2cc(N(C)C)ccc12`, the “viability change, negative = cytotoxic” value was 11.6% (inactive).

For `CCCCCCCC/C=C/CCCCCCCC1=NCCN1CCO`, the “viability change, negative = cytotoxic” value was -14.8% (inactive).

In the case of `Cc1cccc2c1cc1ccc3cccc4ccc2c1c34`, the “viability change, negative = cytotoxic” value was -0.183% (inactive).

Regarding `O=[N+]([O-])c1ccccc1Nc1ccccc1`, the “viability change, negative = cytotoxic” value was -10.9% (inactive).

Consider `CCCCC(CC)COC(=O)c1ccccc1C(=O)O` (stereo not given), for which the “viability change, negative = cytotoxic” value is 3.81% (inactive).

In the case of `CCCC(=O)OC[C@@H](OC(=O)CCC)[C@@H](OC(=O)CCC)[C@H](Cn1c2nc(=O)[nH]c(=O)c-2nc2cc(C)c(C)cc21)OC(=O)CCC`, the “viability change, negative = cytotoxic” value is 10.1% [at 35.3 µM] (inactive).

On to `O=C(Nc1ccc(Oc2ccc(Cl)cc2)c(Cl)c1)c1cc(I)cc(I)c1O`, for which the “viability change, negative = cytotoxic” value is -21.8% [at 35.3 µM] (inactive).

`CCc1cc(Cc2cc(CC)c(N)c(CC)c2)cc(CC)c1N`: the “viability change, negative = cytotoxic” value is 1.95% (inactive).

Turning to `CCN(CC)CCCC(C)Nc1c2ccc(Cl)cc2nc2ccc(OC)cc12` (stereo not given), the “viability change, negative = cytotoxic” value was 0.227% [at 35.3 µM] (inactive).

Regarding `CN1CCC(Nc2ncc3ncnc(Nc4ccc(F)c(Cl)c4)c3n2)CC1`, the “viability change, negative = cytotoxic” value is -6.4% [at 35.3 µM] (inactive).

As for `CC[C@@]1(O)C(=O)OCc2c1cc1n(c2=O)Cc2c-1nc1ccccc1c2/C=N/OC(C)(C)C`, the “viability change, negative = cytotoxic” value is -17.7% [at 35.3 µM] (inactive).

Regarding `CCN(C(=O)c1cc(C)cc(OC[C@H](C)Nc2ccncc2)c1)C(C)C`, the “viability change, negative = cytotoxic” value is 1.98% [at 35.3 µM] (inactive).

For `COc1ccc(CN2CCN(C(c3ccc(F)cc3)c3ccc(F)cc3)CC2)c(OC)c1OC`, the Potency is 16.9 µM (active).

Regarding `O=C(Nc1cccc(Cl)c1)OCC#CCCl`, the “viability change, negative = cytotoxic” value was 2.33% (inactive).

Regarding `O=C(NOCC1CC1)c1ccc(F)c(F)c1Nc1ccc(I)cc1Cl`, the “viability change, negative = cytotoxic” value is -4.73% [at 35.3 µM] (inactive).

Consider `Clc1ccc2n[nH]nc2c1`, for which the “viability change, negative = cytotoxic” value was 19.8% (inactive).

`Nc1ccc2c3c(cccc13)-c1ccccc1-2`: the “viability change, negative = cytotoxic” value is -5.67% (inactive).

`CNCc1cc(F)ccc1Oc1ccc(Cl)c(Cl)c1`: the “viability change, negative = cytotoxic” value was -12.5% (inactive).

In the case of `Oc1cc2ccccc2c2ccccc12`, the Potency was 11 µM (active).

In the case of `CCCC1O[C@@H]2C[C@H]3[C@@H]4CCC5=CC(=O)C=C[C@]5(C)[C@H]4[C@@H](O)C[C@]3(C)[C@]2(C(=O)CO)O1` (stereo not given in full), the Potency entry was “inactive”.

As for `CCOc1ccc2nc3cc(N)ccc3c(N)c2c1`, the “viability change, negative = cytotoxic” value is -0.403% [at 35.3 µM] (inactive).

On to `CC[C@@]1(O)C(=O)OCc2c1cc1n(c2=O)Cc2cc3c(CN(C)C)c(O)ccc3nc2-1`, for which the “viability change, negative = cytotoxic” value is -3.44% [at 35.3 µM] (inactive).

Values taken from PubChem BioAssay (Tox21).
